Results: PubChem BioAssay (NCATS)
Records with an inconclusive call do not appear. A call without a number means that no potency is given here. Activity calls are given as the source filed them. The call rests on the fitted dose curve; in most records, active means well fitted inhibition curve with a large enough effect; inconclusive means small, poorly fitted or top-dose-only effect; inactive means flat fitted curve, though single readings scatter.

system: CP203; assay: qHTS profiling for inhibitors of Plasmodium falciparum proliferation (AID 504749); further: nearly all actives have a fitted effect of over 60% in size; conditions: P. falciparum in erythrocytes, SYBR Green DNA, 72 h; series mostly up to 28.7 µM
Source text: NIH National Institute of Allergy and Infectious Diseases [NIAID] NIH Chemical Genomics Center [NCGC] MLPCN Grant: None Assay Provider: Xinzhuan Su, NIAID NCGC Assay Overview: Plasmodium falciparum is a virulent malarial parasite that kills 1-2 million people worldwide each year. Transmitted by mosquitoes, the sporozoite form of the parasite enters the blood stream to infect hepatocytes, where they become merozoites that infect red blood cells (erythrocytes). Within erythrocytes, merozoites begin a […] cycle of growth and division, after which the parasite is released to infect new red blood cells. Gametocytes, which form within erythrocytes as well, circulate in the bloodstream and are ingested by the mosquito, thereby completing the life cycle. To profile malarial isolates for differential chemical responses and to identify inhibitors of malarial growth, an assay that measures P. falciparum growth and replication within erythrocytes was employed. This assay uses a DNA binding fluorescent dye (SYBR Green) to detect parasite DNA following cell lysis. Because mature erythrocytes lack DNA, only Plasmodium-derived DNA is detected.
NCGC Assay Protocol Summary: The SYBR Green viability assay was adapted from a method described previously (Plouffe et al., 2008). For screening 3 ul culture medium was dispensed into 1536 well black clear bottom plates (Aurora Biotechnologies) using a Multidrop Combi (Thermo Fisher Scientific Inc.), 23 nL compounds in DMSO were added by a pin tool (Kalypsys), and 5 ul of erythrocytes infected with P. falciparum (0.3% parasitemia, 2.5% hematocrit final concentration) were added. The plates were incubated at 37 C in a humidified incubator in 5% CO2 for 72 h, and 2 ul lysis buffer (20 mM Tris HCl, 10 mM EDTA, 0.16% saponin, 1.6% triton X, 10X SYBR Green I supplied as 10,000X […] by Invitrogen) was added to each well. The plates were mixed for 25 sec with gentle shaking and incubated overnight at room temperature in the dark. The following morning, fluorescence intensity at 485(14) nm excitation and 535(25) nm emission wavelengths was measured on an EnVision (Perkin Elmer) plate reader. Plate reads were normalized relative to the control inhibitor (0.29 uM artemisinin) and vehicle (DMSO) wells present on each plate and then corrected by an algorithm using vehicle-only control plates at the beginning and end of the compound plate stack.
Potency means the concentration at half of the fitted maximal effect.

Row | SMILES | Potency
1 | NC(=O)NO | inactive
2 | CC(C)(Oc1ccc(C2CC2(Cl)Cl)cc1)C(=O)O (stereo not given) | inactive
3 | OCCN1CCN(CCCN2c3ccccc3Sc3ccc(C(F)(F)F)cc32)CC1 | 13.5 µM (active)
4 | Nc1nc2c(ncn2COC(CO)CO)c(=O)[nH]1 | inactive
5 | Cc1cnc(C(=O)NCCc2ccc(S(=O)(=O)NC(=O)NC3CCCCC3)cc2)cn1 | inactive
6 | CN1CCC(=C2c3ccccc3CC(=O)c3sccc32)CC1 | 8.49 µM (active)
7 | Clc1ccc2c(c1)C(N1CCNCC1)=Nc1ccccc1O2 | inactive
8 | Clc1ccccc1C(c1ccccc1)(c1ccccc1)n1ccnc1 | 0.721 µM (active)
9 | Nc1nnc(-c2cccc(Cl)c2Cl)c(N)n1 | inactive
10 | Cn1c(=O)c2[nH]cnc2n(C)c1=O | inactive
11 | O=C(c1ccc(OCCN2CCCCC2)cc1)c1c(-c2ccc(O)cc2)sc2cc(O)ccc12 | 16.9 µM (active)
12 | CS(=O)(=O)Nc1ccc([N+](=O)[O-])cc1Oc1ccccc1 | inactive
13 | Cn1cnc2c1c(=O)[nH]c(=O)n2C | inactive
14 | CCOC(=O)Nc1ccc(NCc2ccc(F)cc2)nc1N | inactive
15 | CC#C[C@]1(O)CC[C@H]2[C@@H]3CCC4=CC(=O)CCC4=C3[C@@H](c3ccc(N(C)C)cc3)C[C@@]21C | 19 µM (active)
16 | CN1C(C(=O)Nc2ccccn2)=C(O)c2ccccc2S1(=O)=O | inactive
17 | CN(C)c1nc(N(C)C)nc(N(C)C)n1 | inactive
18 | Cn1c(=O)c2c(ncn2C)n(C)c1=O | inactive
19 | Cc1cn([C@H]2C[C@H](N=[N+]=[N-])[C@@H](CO)O2)c(=O)[nH]c1=O | inactive
20 | CC12CC3CC(C)(C1)CC(N)(C3)C2 | inactive

Row | SMILES | Potency
21 | CCCCc1oc2ccccc2c1C(=O)c1cc(I)c(OCCN(CC)CC)c(I)c1 | 15.1 µM (active)
22 | NS(=O)(=O)c1cc2c(cc1Cl)NCNS2(=O)=O | inactive
23 | COC(=O)Nc1nc2ccc(C(=O)c3cccs3)cc2[nH]1 | inactive
24 | CC(C)C(=O)Nc1ccc([N+](=O)[O-])c(C(F)(F)F)c1 | inactive
25 | CC(=O)OCC(CCn1cnc2cnc(N)nc21)COC(C)=O | inactive
26 | CN(Cc1cnc2nc(N)nc(N)c2n1)c1ccc(C(=O)N[C@@H](CCC(=O)O)C(=O)O)cc1 | inactive
27 | NC(=O)OCC(COC(N)=O)c1ccccc1 | inactive
28 | Cc1cc(C(C)(C)C)cc(C)c1CC1=NCCN1 | inactive
29 | O=C(c1ccc(F)cc1)C1CCN(CCn2c(=O)[nH]c3ccccc3c2=O)CC1 | inactive
30 | CN1CCC(=C2c3ccccc3C=Cc3ccccc32)CC1 | inactive
31 | O=C1N(c2ccccc2)c2ccccc2C1(Cc1ccncc1)Cc1ccncc1 | inactive
32 | COc1ccccc1OCC(O)CN1CCN(CC(=O)Nc2c(C)cccc2C)CC1 (stereo not given) | inactive
33 | CC(CCc1ccc(O)cc1)NCCc1ccc(O)c(O)c1 (stereo not given) | inactive
34 | CN1CCN2c3ccccc3Cc3ccccc3C2C1 (stereo not given) | inactive
35 | CC(C)NCC(O)c1ccc(O)c(O)c1 (stereo not given) | inactive
36 | NC12CC3CC(CC(C3)C1)C2 | inactive
37 | CCCNCC(O)COc1ccccc1C(=O)CCc1ccccc1 (stereo not given) | 1.69 µM (active)
38 | CC[N+](CC)(CC)CCOc1cccc(OCC[N+](CC)(CC)CC)c1OCC[N+](CC)(CC)CC | inactive
39 | COc1nc(C)nc(Cl)c1NC1=NCCN1 | inactive
40 | COc1ccc2[nH]cc(CCNC(C)=O)c2c1 | inactive
